Source: PubChem BioAssay (NCI)
Compounds without any hit were thinned out: in the full panel of roughly 83,000, 20% have a hit.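 48-hour exposure, single concentration, 96-well plates; percent growth endpoint where 0 means no net growth. Active: below 10.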 Unmarked numbers belong to inactive results. Activity calls are given as the source filed them.

What was measured:
Test in all cases: NCI-60 one-dose screen, 48 h (100 = growth as untreated, 0 = no growth, -100 = all killed)
Conditions in all cases: 10 µM unless noted
[1] = test system: SR leukemia
[2] = test system: RPMI-8226 leukemia
[3] = test system: OVCAR-8 ovarian
[4] = test system: OVCAR-5 ovarian
[5] = test system: OVCAR-4 ovarian
[6] = test system: SK-OV-3 ovarian
[7] = test system: IGROV1 ovarian
[8] = test system: OVCAR-3 ovarian
[9] = test system: HS 578T breast
[10] = test system: NCI/ADR-RES ovarian
[11] = test system: T-47D breast
[12] = test system: BT-549 breast
[13] = test system: MDA-MB-435 melanoma
[14] = test system: SW-620 colon
[15] = test system: MCF7 breast
[16] = test system: HCT-116 colon
[17] = test system: HCC-2998 colon
[18] = test system: KM12 colon

| SMILES | growth [1] | growth [2] | growth [3] | growth [4] | growth [5] | growth [6] | growth [7] | growth [8] | growth [9] | growth [10] | growth [11] | growth [12] | growth [13] | growth [14] | growth [15] | growth [16] | growth [17] | growth [18] |
| --- | --- | --- | --- | --- | --- | --- | --- | --- | --- | --- | --- | --- | --- | --- | --- | --- | --- | --- |
| CCCC1OC(c2ccco2)OCC1CC (configuration not stated) | 106% | 94.8% | 101% | 100% | 115% | 113% | 95.1% | 109% | 118% | 107% | 103% | 98.3% | 108% | 99.1% | 117% | 99% | 101% | 103% |
| CN1CCCN(C(c2ccccc2)c2ccc(Br)cc2)CC1 (configuration not stated) | 4.87% (active) | 84.1% | 93.9% | 92.6% | 84.7% | 81.5% | 78.6% | 69.9% | 42.4% | 79.1% | 103% | 63.3% | -29.3% (active) | 49.6% | 37.5% | 21.4% | 95.9% | 63.9% |
| CC(=O)C1C(=O)C(=O)N(c2ccc(Cl)c(Cl)c2)C1=O (configuration not stated) | 91.2% | 107% | 101% | 104% | 88.5% | 106% | 98.6% | 107% | 103% | 97% | 93.2% | 97.5% | 103% | 108% | 89.1% | 91.3% | 101% | 103% |
| C=CCS(C)(=O)=O | 99.4% | 104% | 95.4% | 101% | 113% | 90.3% | 112% | 108% | 89.2% | 104% | – | – | 96.7% | 95.4% | 96.3% | 94% | 108% | 88.3% |
| C1C[S+]2CC[S+]1CC2 | 101% | 95.1% | 96% | 107% | 115% | 100% | 106% | 102% | 108% | 99.3% | – | 97% | 109% | 101% | 103% | 104% | 105% | 106% |
| CCC(C)c1c(N)n(S(=O)(=O)c2ccc(C)cc2)oc1=O (configuration not stated) | 107% | 100% | 96.6% | 99.1% | 109% | 113% | 88.7% | 118% | 130% | 120% | – | 110% | 107% | 105% | 108% | 102% | – | 104% |
| CC(CCC#N)(CCC#N)C(=O)c1ccccc1 | 104% | 101% | 105% | 109% | 90% | 115% | 125% | 123% | 97.8% | 106% | 93.8% | – | 107% | 103% | 95.9% | 112% | 101% | 108% |
| COC(=O)Cc1cc(COC(C)=O)ccc1C | 75.4% | 110% | 108% | 103% | 114% | 125% | 107% | 109% | 112% | 107% | 110% | – | 116% | 110% | 106% | 104% | 106% | 114% |
| C=CC(=O)OC1CCC(C(C)(C)CC)CC1 (configuration not stated) | 98.9% | 103% | 107% | 103% | 105% | 111% | 117% | 109% | 101% | 105% | 112% | – | 103% | – | 96% | 104% | 110% | 106% |
| CCCCCC(=O)OCCC1CCCCC1 | 88.9% | 103% | 104% | 105% | 101% | 106% | 108% | 95.3% | 89.7% | 103% | – | 98.7% | 100% | 98.4% | 107% | 89.8% | 99.1% | – |
| Ic1cccs1 | 97.9% | 106% | 99.2% | 107% | 102% | 115% | 105% | 107% | 98.8% | 98.8% | – | 107% | 107% | 104% | 97.9% | 103% | 108% | 103% |
| CCOC(C=O)OCC | 89.9% | 99.1% | 102% | 102% | 114% | 106% | 108% | 109% | 109% | 107% | – | 103% | 102% | – | 95.4% | 105% | 99.1% | 104% |
